This is an account of results in PubChem BioAssay (EPA / NIEHS).

In test [1] the target is human RAR-related Orphan Receptor beta (RORb), RORB (gene 6096) (UniProt Q92753). The test is described as follows: ATG_RORb_TRANS: Attagene TRANS-FACTORIAL HepG2 Assay for human RAR-related Orphan Receptor beta (RORb) (AID 2283010). The method, boiled down: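 In this TRANS-format test, human HepG2 cells express chimeric NR-Gal4 fusion proteins driving GAL4-UAS reporters. After 24 h dosing, reporter transcripts are measured by fluorescent RT-PCR/capillary electrophoresis, with DMSO as negative control.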

Test [2] addresses human Retinoid X Receptor beta (RXRb), RXRB (gene 6257) (UniProt P28702). Put plainly: ATG_RXRb_TRANS: Attagene TRANS-FACTORIAL HepG2 Assay for human Retinoid X Receptor beta (RXRb) (AID 2283013). The method, boiled down:
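Multiplexed TRANS reporter assay in HepG2; 24 h dosing; reporter mRNA by RT-PCR/CE fluorescence; gain-of-signal relative to DMSO.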

The target of test [3] is human Vitamin D Receptor (VDR), VDR (gene 7421) (UniProt P11473). Put plainly: ATG_VDR_TRANS: Attagene TRANS-FACTORIAL HepG2 Assay for human Vitamin D Receptor (VDR) (AID 2283022). The method, boiled down: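 HepG2 cells were transiently transfected with GAL4-UAS reporter units and a chimeric VDR-Gal4 construct, then dosed for 24 hours. Reporter mRNA was quantified by RT-PCR, fluorescent labeling, HpaI digestion and capillary electrophoresis; gain of signal analysed vs DMSO.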

For test [4], the target named is human RAR-related Orphan Receptor gamma (RORg), RORC (gene 6097) (UniProt P51449). The test is described as follows: ATG_RORg_TRANS: Attagene TRANS-FACTORIAL HepG2 Assay for human RAR-related Orphan Receptor gamma (RORg) (AID 2283011). In outline:
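HepG2 cells transiently transfected with GAL4-UAS reporter units and chimeric RORg-Gal4 construct; after 24 h chemical exposure, reporter mRNA measured by RT-PCR with fluorescent capillary electrophoresis, gain of signal fitted against DMSO.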

Test [5] concerns the target Retinoic acid receptor RXR-alpha (Homo sapiens) (UniProt P19793). The test is described as follows: ATG_RXRa_TRANS: Attagene TRANS-FACTORIAL HepG2 Assay for human Retinoid X Receptor alpha (RXRa) (AID 2283012). In outline: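 Cells (HepG2) carried transiently transfected GAL4-responsive reporter units. Following a 24 h chemical incubation, reporter mRNA induction was read via RT-PCR fragment analysis; DMSO served as negative control and baseline.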

Test [6] deals with human Thyroid Receptor alpha (THRa1), THRA (gene 7067) (UniProt P10827). Put plainly: ATG_THRa1_TRANS: Attagene TRANS-FACTORIAL HepG2 Assay for human Thyroid Receptor alpha (THRa1) (AID 2283014). The method, boiled down:
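HepG2 cells transiently transfected with chimeric NR-Gal4 and GAL4-UAS reporter units, dosed 24 h. Reporter mRNA quantified by RT-PCR, fluorescent labeling, HpaI digestion and capillary electrophoresis; gain-of-signal fit versus DMSO.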

Read-out in test [7]: E-selectin (Homo sapiens) (UniProt P16581)
The test is described as follows: BSK_3C_Eselectin: BioMAP Diversity Plus: 3C Assay for Eselectin Biomarker Activity (AID 2283015; active = hit-call score of the fitted dose curve at least 0.9, where 1 is the maximum; inactive = score below 0.9;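 for outcome: cell surface E-selectin protein quantified by ELISA 24 h after dosing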). The settings on record: primary human endothelial cells (HUVEC); actives raise or lower the signal. The method, boiled down:
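Primary human umbilical vein endothelial cells (3C system), read 24 h after compound addition; E-selectin measured by ELISA. Bidirectional curve fitting against DMSO baseline; cytotoxicity by parallel SRB total-protein staining.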

Read-out in test [8]: Interleukin-1 alpha (IL1a), IL1A (gene 3552)
Put plainly: BSK_BE3C_IL1a: BioMAP Diversity Plus: BE3C Assay for Interleukin-1 alpha (IL1a) Biomarker Activity (AID 2283016; active = hit-call score of the fitted dose curve at least 0.9, where 1 is the maximum; inactive = score below 0.9). The settings on record: primary human bronchial epithelial cells; actives raise or lower the signal. The method, boiled down:
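Cultures of primary human bronchial epithelial cells receive test chemical. After 24 h, IL-1a is quantified by ELISA, while parallel wells are fixed in TCA and SRB-stained for total protein. Changes in either direction are fitted relative to DMSO.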

Read-out in test [9]: Monocyte Chemoattractant Protein-1 (MCP1), CCL2 (gene 6347)
Put plainly: BSK_3C_MCP1: BioMAP Diversity Plus: 3C Assay for Monocyte Chemoattractant Protein-1 (MCP1) Biomarker Activity (AID 2283017; active = hit-call score of the fitted dose curve at least 0.9, where 1 is the maximum; inactive = score below 0.9). The settings on record: primary human endothelial cells (HUVEC); actives raise or lower the signal. In outline:
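Human umbilical vein endothelial cells (3C system) exposed to chemicals for 24 h; MCP-1 quantified by ELISA against the DMSO baseline with bidirectional fitting, and parallel SRB staining used to assess cytotoxicity.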

Read-out in test [10]: Monocyte Chemoattractant Protein-1 (MCP1), CCL2 (gene 6347)
The test is described as follows: BSK_4H_MCP1: BioMAP Diversity Plus: 4H Assay for Monocyte Chemoattractant Protein-1 (MCP1) Biomarker Activity (AID 2283018; active = hit-call score of the fitted dose curve at least 0.9, where 1 is the maximum; inactive = score below 0.9). The following applies: primary human endothelial cells (HUVEC); actives raise or lower the signal. In outline: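 Readout: MCP-1 ELISA on compound-treated HUVEC, sampled 24 h post-dosing. Baseline and negative control DMSO; bidirectional fit. Overt toxicity checked alongside by sulforhodamine B protein staining at time of biomarker measurement.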

Read-out in test [11]: Human Leukocyte Antigen - DR isotype (HLADR), HLA-DRA (gene 3122)
Put plainly: BSK_3C_HLADR: BioMAP Diversity Plus: 3C Assay for Human Leukocyte Antigen - DR isotype (HLADR) Biomarker Activity (AID 2283019; active = hit-call score of the fitted dose curve at least 0.9, where 1 is the maximum; inactive = score below 0.9;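 for outcome: ELISA of cell-surface HLA-DR on HUVEC 24 h after dosing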). The following applies: primary human endothelial cells (HUVEC); actives raise or lower the signal. The method, boiled down:
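HUVEC monoculture, HLA-DR measured by ELISA 24 h after chemical dosing. Fitted bidirectionally against DMSO baseline; parallel SRB staining assessed cytotoxicity, with 3C proliferation read by SRB at 48 h.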

Read-out in test [12]: Monokine induced gamma interferon (MIG), CXCL9 (gene 4283)
The test is described as follows: BSK_3C_MIG: BioMAP Diversity Plus: 3C Assay for Monokine induced gamma interferon (MIG) Biomarker Activity (AID 2283021; active = hit-call score of the fitted dose curve at least 0.9, where 1 is the maximum; inactive = score below 0.9). The settings on record: primary human endothelial cells (HUVEC); actives raise or lower the signal. In outline:
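After 24 h of treatment, human umbilical vein endothelial cultures (3C system) had their MIG biomarker level determined by ELISA, with DMSO serving as negative control.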

Test [13] can be described thus: BSK_3C_SRB: Viability Assessment in the BioMAP Diversity Plus: 3C Assay (AID 2283023; active = hit-call score of the fitted dose curve at least 0.9, where 1 is the maximum; inactive = score below 0.9;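 note: fitted both ways against DMSO so a hit may be signal rise or drop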). The following applies: primary human endothelial cells (HUVEC). In outline:
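Human umbilical vein endothelial cells in the 3C system, treated 24 h. Total protein measured by 0.1% sulforhodamine B staining after 10% TCA fixation, read at 560 nm; bidirectional fit versus DMSO.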

Read-out in test [14]: Matrix Metallopeptidase 1 (MMP1), MMP1 (gene 4312)
The test is described as follows: BSK_BE3C_MMP1: BioMAP Diversity Plus: BE3C Assay for Matrix Metallopeptidase 1 (MMP1) Biomarker Activity (AID 2283024; active = hit-call score of the fitted dose curve at least 0.9, where 1 is the maximum; inactive = score below 0.9). The following applies: primary human bronchial epithelial cells; actives raise or lower the signal. In outline:
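Dose cells, wait 24 h, run MMP1 ELISA; cells are human bronchial epithelial primaries. Both increases and decreases relative to DMSO counted.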

Test [15] can be described thus: BSK_3C_Vis: BioMAP Diversity Plus: 3C Assay for Morphology Visualization (AID 2283025; active = hit-call score of the fitted dose curve at least 0.9, where 1 is the maximum; inactive = score below 0.9;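 note: fitted both ways so gain or loss versus DMSO counts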;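 for AC50: light microscopy image of cell morphology used as background control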). The settings on record: primary human endothelial cells (HUVEC). In outline:
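Endothelial cells from human umbilical vein were treated with test chemicals for 24 h and inspected by light microscopy for changes in cell conformation.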

Read-out in test [16]: Pselectin, SELP (gene 6403)
Put plainly: BSK_4H_Pselectin: BioMAP Diversity Plus: 4H Assay for Pselectin Biomarker Activity (AID 2283026; active = hit-call score of the fitted dose curve at least 0.9, where 1 is the maximum; inactive = score below 0.9). The settings on record: primary human endothelial cells (HUVEC); actives raise or lower the signal. The method, boiled down: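 Human vascular endothelium from umbilical vein; P-selectin measured by ELISA at 24 h post-dose, with cytotoxicity checked by sulforhodamine B total-protein staining in parallel cultures (0.1% SRB after 10% TCA fixation, read at 560 nm).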

A short description of test [17]: BSK_4H_SRB: Viability Assessment in the BioMAP Diversity Plus: 4H Assay (AID 2283027; active = hit-call score of the fitted dose curve at least 0.9, where 1 is the maximum; inactive = score below 0.9;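 note: cells exposed to compound for 24 h before staining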;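 for AC50: curves fitted both ways versus DMSO so AC50 may be loss or gain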). The following applies: primary human endothelial cells (HUVEC). In outline: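 Absorbance at 560 nm of SRB-stained total protein served as the viability read-out in confluent primary human umbilical vein endothelium 24 h after chemical treatment. Curves were fitted bidirectionally against DMSO as negative control.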

Test [18] in a line: BSK_BE3C_SRB: Viability Assessment in the BioMAP Diversity Plus: BE3C Assay (AID 2283028; active = hit-call score of the fitted dose curve at least 0.9, where 1 is the maximum; inactive = score below 0.9). The following applies: primary human bronchial epithelial cells. The method, boiled down: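 Human bronchial epithelial primary cells in confluent culture, 24 h after chemical dosing; total protein by 0.1% SRB staining after 10% TCA fixation, read at 560 nm. Bidirectional fitting versus DMSO baseline.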

Read-out in test [19]: Thrombomodulin, THBD (gene 7056)
Put plainly: BSK_3C_Thrombomodulin: BioMAP Diversity Plus: 3C Assay for Thrombomodulin Biomarker Activity (AID 2283029; active = hit-call score of the fitted dose curve at least 0.9, where 1 is the maximum; inactive = score below 0.9). The settings on record: primary human endothelial cells (HUVEC); actives raise or lower the signal. In outline: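 Thrombomodulin ELISA, human primary HUVEC, 24 h post-dose; data fitted in both directions relative to DMSO.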

Structures are written as SMILES. Inconclusive results are not listed. Active and inactive are the calls of the source. Rule for the calls, unless noted: active = hit-call score of the fitted dose curve at least 0.9, where 1 is the maximum; inconclusive = response in the unintended direction; inactive = score below 0.9.

Retinoic acid receptor RXR-alpha (Homo sapiens), sequence (P19793 whole entry, looked up, the tested form may be a part): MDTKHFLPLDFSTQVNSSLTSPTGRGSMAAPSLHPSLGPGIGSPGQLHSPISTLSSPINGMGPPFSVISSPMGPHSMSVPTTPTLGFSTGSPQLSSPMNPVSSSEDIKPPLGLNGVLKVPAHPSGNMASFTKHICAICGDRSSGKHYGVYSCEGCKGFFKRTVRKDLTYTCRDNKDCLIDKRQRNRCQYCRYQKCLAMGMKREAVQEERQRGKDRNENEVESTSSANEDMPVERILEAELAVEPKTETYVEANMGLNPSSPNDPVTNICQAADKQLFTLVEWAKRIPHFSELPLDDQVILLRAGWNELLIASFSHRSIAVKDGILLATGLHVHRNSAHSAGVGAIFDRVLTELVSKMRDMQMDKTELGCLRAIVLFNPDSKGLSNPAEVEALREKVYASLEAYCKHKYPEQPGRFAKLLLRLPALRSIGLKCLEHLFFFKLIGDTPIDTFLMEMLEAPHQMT
human RAR-related Orphan Receptor beta (RORb), RORB (gene 6096), sequence (Q92753 whole entry, looked up, the tested form may be a part): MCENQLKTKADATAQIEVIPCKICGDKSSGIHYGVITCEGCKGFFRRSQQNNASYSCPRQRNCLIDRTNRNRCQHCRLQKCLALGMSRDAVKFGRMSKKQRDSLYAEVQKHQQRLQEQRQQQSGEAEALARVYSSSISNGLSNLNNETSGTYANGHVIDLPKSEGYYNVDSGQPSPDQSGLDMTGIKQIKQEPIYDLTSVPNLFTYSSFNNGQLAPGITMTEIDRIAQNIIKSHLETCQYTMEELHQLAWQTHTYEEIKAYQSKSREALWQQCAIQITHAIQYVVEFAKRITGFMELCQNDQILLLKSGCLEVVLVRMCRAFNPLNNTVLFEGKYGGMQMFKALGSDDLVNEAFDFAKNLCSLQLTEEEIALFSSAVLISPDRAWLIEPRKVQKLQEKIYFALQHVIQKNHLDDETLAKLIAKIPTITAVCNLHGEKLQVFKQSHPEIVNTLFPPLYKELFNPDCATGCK
human Vitamin D Receptor (VDR), VDR (gene 7421), sequence (P11473 whole entry, looked up, the tested form may be a part): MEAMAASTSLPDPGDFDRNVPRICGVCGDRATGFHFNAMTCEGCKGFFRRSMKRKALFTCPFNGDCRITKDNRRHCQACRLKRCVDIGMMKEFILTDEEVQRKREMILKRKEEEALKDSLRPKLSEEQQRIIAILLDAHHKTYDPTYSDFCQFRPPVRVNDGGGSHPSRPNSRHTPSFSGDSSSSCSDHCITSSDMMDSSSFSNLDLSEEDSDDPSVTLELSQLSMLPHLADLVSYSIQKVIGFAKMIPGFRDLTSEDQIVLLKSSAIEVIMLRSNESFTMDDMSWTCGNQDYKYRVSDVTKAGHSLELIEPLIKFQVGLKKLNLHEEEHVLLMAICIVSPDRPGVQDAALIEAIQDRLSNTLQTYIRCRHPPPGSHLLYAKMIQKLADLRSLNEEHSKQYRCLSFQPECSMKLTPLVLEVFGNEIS
human Retinoid X Receptor beta (RXRb), RXRB (gene 6257), sequence (P28702 whole entry, looked up): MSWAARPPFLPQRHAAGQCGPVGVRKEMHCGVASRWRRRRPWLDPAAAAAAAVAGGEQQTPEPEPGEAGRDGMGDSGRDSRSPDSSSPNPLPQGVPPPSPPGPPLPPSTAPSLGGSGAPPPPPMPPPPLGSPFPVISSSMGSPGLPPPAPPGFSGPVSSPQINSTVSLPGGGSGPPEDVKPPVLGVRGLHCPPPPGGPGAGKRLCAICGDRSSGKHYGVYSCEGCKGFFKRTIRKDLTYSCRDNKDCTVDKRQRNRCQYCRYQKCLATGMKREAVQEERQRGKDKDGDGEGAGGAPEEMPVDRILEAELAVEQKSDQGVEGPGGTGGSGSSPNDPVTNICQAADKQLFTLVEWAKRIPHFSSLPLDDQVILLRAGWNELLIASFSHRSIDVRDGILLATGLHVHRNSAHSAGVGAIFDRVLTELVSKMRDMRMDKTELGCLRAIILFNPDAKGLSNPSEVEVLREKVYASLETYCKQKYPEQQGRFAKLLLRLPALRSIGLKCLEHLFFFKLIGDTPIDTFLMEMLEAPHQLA
human Thyroid Receptor alpha (THRa1), THRA (gene 7067), sequence (P10827 whole entry, looked up, the tested form may be a part): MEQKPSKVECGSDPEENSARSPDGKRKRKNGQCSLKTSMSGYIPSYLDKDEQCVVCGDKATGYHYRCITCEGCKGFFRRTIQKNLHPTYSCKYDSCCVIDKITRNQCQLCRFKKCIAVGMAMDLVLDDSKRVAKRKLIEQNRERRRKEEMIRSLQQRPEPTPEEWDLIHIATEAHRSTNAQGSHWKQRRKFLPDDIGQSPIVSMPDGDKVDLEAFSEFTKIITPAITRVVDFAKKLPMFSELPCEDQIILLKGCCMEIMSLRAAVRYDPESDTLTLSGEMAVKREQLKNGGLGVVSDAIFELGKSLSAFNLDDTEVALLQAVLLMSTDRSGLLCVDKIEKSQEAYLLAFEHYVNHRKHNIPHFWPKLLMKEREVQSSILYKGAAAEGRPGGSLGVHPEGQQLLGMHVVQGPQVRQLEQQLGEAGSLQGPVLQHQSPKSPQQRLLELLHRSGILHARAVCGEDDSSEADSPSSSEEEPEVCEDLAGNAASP
human RAR-related Orphan Receptor gamma (RORg), RORC (gene 6097), sequence (P51449 whole entry, looked up, the tested form may be a part): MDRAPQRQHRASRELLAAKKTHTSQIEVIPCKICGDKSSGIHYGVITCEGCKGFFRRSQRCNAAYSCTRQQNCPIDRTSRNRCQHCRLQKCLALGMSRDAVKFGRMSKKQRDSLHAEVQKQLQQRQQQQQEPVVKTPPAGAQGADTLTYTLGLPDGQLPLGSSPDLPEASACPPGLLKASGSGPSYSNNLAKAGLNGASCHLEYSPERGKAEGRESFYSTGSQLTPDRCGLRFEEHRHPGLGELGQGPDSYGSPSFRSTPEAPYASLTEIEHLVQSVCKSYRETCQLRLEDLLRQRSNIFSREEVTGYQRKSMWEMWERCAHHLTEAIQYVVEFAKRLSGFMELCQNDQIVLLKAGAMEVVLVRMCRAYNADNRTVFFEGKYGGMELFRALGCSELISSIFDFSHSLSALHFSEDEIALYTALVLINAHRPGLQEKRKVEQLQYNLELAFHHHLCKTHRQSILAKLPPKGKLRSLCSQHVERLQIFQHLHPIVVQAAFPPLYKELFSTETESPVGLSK
E-selectin (Homo sapiens), sequence (P16581 whole entry, looked up): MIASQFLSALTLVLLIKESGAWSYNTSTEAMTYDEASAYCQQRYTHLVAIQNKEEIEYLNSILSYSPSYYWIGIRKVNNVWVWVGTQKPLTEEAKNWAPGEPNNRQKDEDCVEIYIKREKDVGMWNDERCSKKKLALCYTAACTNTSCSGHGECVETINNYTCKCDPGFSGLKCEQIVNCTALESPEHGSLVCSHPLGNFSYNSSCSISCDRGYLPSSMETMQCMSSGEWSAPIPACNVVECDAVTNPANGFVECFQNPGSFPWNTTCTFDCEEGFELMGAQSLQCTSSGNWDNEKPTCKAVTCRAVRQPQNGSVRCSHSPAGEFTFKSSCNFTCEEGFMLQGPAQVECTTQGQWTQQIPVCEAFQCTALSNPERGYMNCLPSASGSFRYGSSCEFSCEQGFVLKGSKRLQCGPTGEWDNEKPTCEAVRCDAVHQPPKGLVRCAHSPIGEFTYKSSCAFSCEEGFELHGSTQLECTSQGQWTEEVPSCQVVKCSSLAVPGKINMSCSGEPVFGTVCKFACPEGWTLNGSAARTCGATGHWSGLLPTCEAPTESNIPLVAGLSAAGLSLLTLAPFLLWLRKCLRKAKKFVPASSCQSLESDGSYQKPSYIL

As to `CC1=CCC2CC1C2(C)C` (stereo unspecified), the call in [1], in [2] and in [3] was inactive.

As to `C=C(C)C1CC=C(C)C(OC(C)=O)C1` (stereo unspecified), the compound was called inactive in [1], in test [2] and in test [3].

For `O=S(=O)(O)c1ccc(N=Nc2c(O)ccc3ccccc23)cc1`, the call in [4], in [5] and in test [2] was inactive.

In the case of `CC(C)OC(=O)c1ccccc1`, the compound was classed as inactive in test [1], in [5] and in test [3].

Consider `CC(=O)CCC1=C(C)CCCC1(C)C`, for which the compound was called inactive in [4], in test [5], in test [6] and in test [3]. Moreover, the AC50 in test [2] was 19.6 µM (active).

As to `CC(C)=NNC(N)=S`, the outcome in test [4], in test [5], in [2], in test [6] and in [3] was inactive.

As for `COC(=O)c1ccccc1C`, the compound was called inactive in test [4] and in test [6].

Turning to `COc1nccnc1CC(C)C`, the result in test [4], in test [6] and in test [3] was inactive.

`Nc1cccc(N)n1`: the compound was classed as inactive in [4], in test [5], in test [2], in [7], in [8] and in test [9]. Moreover, the result in test [10], in test [11], in [12], in test [3], in test [13] and in [14] was inactive. The result in [15], in test [16], in test [17], in test [18] and in test [19] was inactive.

With `Clc1cccnc1`, the compound was called inactive in test [4], in [5] and in [6].

For `Nc1ncnc2nc[nH]c12`, the compound was classed as inactive in test [4], in test [5] and in [6].

With `CCCCNS(=O)(=O)c1ccccc1`, the compound was classed as inactive in test [4], in test [6] and in [3].

On to `CC=C(C)C=CC=C(C)C`, for which the call in test [4], in test [2], in [6], in test [8], in test [9] and in test [12] was inactive. For the same compound, the result in test [13], in test [15], in [16], in test [17] and in [18] was inactive. The AC50 in [7] was 20 µM (active); in test [11], 20 µM (active); in test [19], 3.97 µM (active).

`CCOC(=O)C1=NN(c2ccc(Cl)cc2Cl)C(C)(C(=O)OCC)C1` (stereo unspecified): the call in test [4], in test [5], in [6], in test [8], in [9] and in [11] was inactive. The outcome in [12], in test [14], in test [16], in test [18] and in test [19] was inactive. Further, the AC50 in [13] is 20 µM (active); in test [15], 37.5 µM (active); in test [17], 12.4 µM (active).
